Measurements: PubChem BioAssay (NCATS)
Records with an inconclusive call do not appear. The source made the active and inactive calls. Unless noted, calls follow the shape of the dose curve; as a rule, active = well fitted curve in the direction sought with a large enough effect; inconclusive = small, poorly fitted or top-dose-only effect, or another doubt; inactive = no such curve, though single readings can be large; an effect the other way counts as inactive or inconclusive.

Legend:
[1] = target: ATP-dependent DNA helicase Q1 (Homo sapiens) (UniProt P46063); experiment: qHTS Validation Assay for Inhibitors of RecQ-Like Dna Helicase 1 (RECQ1) (AID 2353)
How it was run: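 50 nM RECQ1T1 preincubated 15 min with compound in Tris pH 8.0 buffer with MgCl2, DTT, Tween-20 and 2.5 ug/ml poly(dI-dC); started with 200 nM TAMRA/BHQ-2 forked duplex and 2 mM ATP. Unwinding read as fluorescence (525/598 nm), two reads 2 h apart.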

[2] = Cytometric Cell-Based qHTS for Inhibitors of the mTORC1 Signaling Pathway in MEF (Tsc2-/-, p53-/-) Cells (AID 2660);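 also: percent of cells above a phospho-rpS6 to PI ratio cutoff in each well; series mostly up to about 38 µM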
How it was run: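 Readout: Alexa-488 phospho-rpS6 (Ser235/236) intensity divided by PI intensity, thresholded against 7.5 nM rapamycin wells and reported as % positive cells. PI cell count served as the viability measure. Compound exposure was 24 hrs at 37 degree Celsius.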

[3] = High Content Imaging Cell-Based qHTS for Inhibitors of the mTORC1 Signaling Pathway in MEF (Tsc2-/-, p53-/-) Cells (AID 2666);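 also: percent of cells scored positive for phospho-rpS6 Ser235/236 immunostaining by imaging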
How it was run: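 Read-out: % positive cells per well, with thresholds from highest- and lowest-signal wells, based on phospho-rpS6 (Ser235/236) intensity normalized to Hoechst nuclear stain. Cells: Tsc2-/-, p53-/- MEFs carrying empty vector; compound 24 hrs, 37 degree Celsius.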

[4] = Cytometry Cell-Based qHTS for Inhibitors of the mTORC1 Signaling Pathway in MEF cells (AID 2668);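 also: Tsc2-/- p53-/- mouse embryonic fibroblasts stably re-expressing wild-type Tsc2; percent cells positive for phospho-rpS6 Ser235/236 relative to propidium iodide stain; series mostly up to about 38 µM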
How it was run: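 Tsc2-/-, p53-/- MEFs re-expressing WT Tsc2; cpd 24 hrs, 37 degree Celsius; PFA fix, Alexa-488 p-rpS6 (Ser235/236) Ab 2 hrs RT, PI counterstain; Acumen 488nm scan; p-S6/PI ratio → % positive cells; PI count = viability.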

[5] = Validation screen for small molecules that induce DNA re-replication in MCF 10A normal breast cells (AID 463097); also: nearly all actives have a fitted effect of over 60% in size
How it was run: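 Image-based qHTS: normal breast cells are incubated with compound for 48 hr, stained with Hoechst, and scanned for total nuclear fluorescence. Compounds raising the fraction of nuclei with elevated DNA content count as re-replication inducers.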

[6] = target: Ubiquitin carboxyl-terminal hydrolase 2 (Homo sapiens) (UniProt O75604); experiment: qHTS Validation Assay for Inhibitors of Ubiquitin-specific Protease USP2a Using CHOP2 as the Reporter (AID 463106)
How it was run: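 USP2 core (10nM final) was preincubated with compound for 30min at RT in 20mM Tris-HCl pH 8.0, 2mM CaCl2, 2mM beta-mercaptoethanol, 0.05% CHAPS. Ub-CHOP2 and reporter substrate (25nM each) were added, and fluorescence (Ex 485/Em 531nm) was read after 60min.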

[7] = target: DNA polymerase III PolC-type (Bacillus subtilis (strain 168)) (UniProt P13267); experiment: qHTS Validation Assay for the Inhibitors of DNA Replication in Gram-Positive Bacteria (AID 485295);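 also: reconstituted holoenzyme with PolC plus beta clamp SSB and primase; PicoGreen fluorescence of double-stranded DNA made on primed circular M13 template; series mostly up to about 57 µM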
How it was run: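 First, compound is mixed with the reconstituted replication complex and held at room temperature. Next, circular single-stranded M13Gori with nucleotides starts synthesis. Finally, PicoGreen in EDTA halts the reaction and stains double-stranded product for fluorescence reading.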

[8] = target: Tumor susceptibility gene 101 protein (Homo sapiens) (UniProt Q99816); experiment: qHTS Validation Assay for Iinhibitors of HIV-1 Budding by Blocking the Interaction of PTAP/TSG101 (AID 485342; calls by dose curve)
How it was run: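 Binding of a FITC-tagged PTAP-motif peptide (50 nM) to the Tsg101 binding domain (10 uM) is monitored by fluorescence polarization. Compounds are pin-delivered before peptide addition, and incubation runs 20 min at room temperature.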

[9] = qHTS Validation Assay to Find Inhibitors of Chronic Active B-Cell Receptor Signaling (AID 485345; active = well fitted curve in the direction sought with a large enough effect in the main read-out, with a control signal flat, not every such curve was filed as active)
How it was run: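 TMD8 ABC-DLBCL cells with dox-inducible green luciferase–IκBα fusion and red native luciferase; compounds 46 uM–3 nM, 4 h at 37C with doxycycline in 0.5% FBS IMDM. Green/red ratio normalized to basal and 10 uM MG-132.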

[10] = target: Beta-2 adrenergic receptor (Homo sapiens) (UniProt P07550); experiment: qHTS validation assay of beta-arrestin-biased ligands of beta2-adrenergic receptor (AID 485366)
How it was run: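 Tango cells (recombinant beta2-AR with recombinant beta-arrestin; recruitment releases tTA driving luciferase) were treated with compounds titrated up to 46 microM for 18 hr at 37 degrees C. Luminescence gave %Activity, and concentration-response curves were curve-classified.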

[11] = target: ATP-dependent 6-phosphofructokinase (Trypanosoma brucei brucei) (UniProt O15648); experiment: qHTS Validation Assay to Find Inhibitors of T. brucei phosphofructokinase (AID 485368)
How it was run: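 Compounds (up to 57 uM, titration series) were pinned into substrate buffer, then 1.25 nM PFK added; after 45 min at room temperature, ADP product was quantified by ADP-Glo luminescence and concentration-response curves fitted.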

[12] = Quantitative high throughput screen for delayed death inhibitors of the malarial parasite plastid, 96 hour incubation (AID 488745);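 also: luciferase-expressing P. falciparum in erythrocytes at 2% hematocrit and 0.1% parasitemia; series mostly up to about 29 µM; nearly all actives have a fitted effect of over 70% in size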
How it was run: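 Growth of reporter-bearing P. falciparum in red cells is measured after 96 h with compound, covering two erythrocytic cycles. Luminescence from the integrated luciferase serves as the growth signal.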

[13] = Quantitative high throughput screen for delayed death inhibitors of the malarial parasite plastid, 48 hour incubation (AID 488752); also: nearly all actives have a fitted effect of over 65% in size
How it was run: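 One parasite generation (48 h, 37 C, 5% CO2) of luciferase-reporter P. falciparum in erythrocytes is run with test compound; decreased luminescence indicates inhibited growth.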

[14] = target: Thioredoxin reductase 1, cytoplasmic (Rattus norvegicus) (UniProt O89049); experiment: qHTS Assay for Substrates of Mammalian Selenoprotein Thioredoxin Reductase 1 (TrxR1) (AID 488772);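 also: NADPH fluorescence in the first read after selenite addition and not the 8 min delta; series mostly up to about 57 µM; a drop in NADPH fluorescence below the no-compound background marks a TrxR1 substrate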
How it was run: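 Quantitative HTS in Tris-HCl buffer at pH 7.5 with EDTA and Tween-20, using rat TrxR1, 400 uM NADPH and 400 uM selenite (final). A fall in initial NADPH fluorescence relative to background marked substrate behaviour.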

[15] = target: Thioredoxin reductase 1, cytoplasmic (Rattus norvegicus) (UniProt O89049); experiment: qHTS Assay for Inhibitors of Mammalian Selenoprotein Thioredoxin Reductase 1 (TrxR1) (AID 488773); conditions: Potency: inhibition;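 also: drop in NADPH fluorescence over an 8 min run after selenite addition; series mostly up to about 57 µM; nearly all actives have a fitted effect of over 40% in size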
How it was run: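 Steps: enzyme (90 nM) plus NADPH (400 uM final), 5 min at ~22 deg C; compound added, 15 min; selenite (400 uM final) added; fluorescence followed for 8 min. Concentration-response curves derived from the normalized delta values.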

[16] = target: Flap endonuclease 1 (Homo sapiens) (UniProt P39748); experiment: qHTS Validation Assay for the Inhibitors of Human Flap endonuclease 1 (FEN1) (AID 488816)
How it was run: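 FEN1, dispensed as a 10 nM reagent, was preincubated with pin-transferred compounds for 15 min at room temperature before substrate was added (50 nM final). Plates were read at 0 and 15 min, and a four-parameter Hill equation was fitted to the concentration-response data.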

[17] = target: M-phase phosphoprotein 8 (Homo sapiens) (UniProt Q99549); experiment: qHTS Validation Assay for Inhibitors for MPP8 Chromodomain Interactions with Methylated Histone Tails (AID 488949);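 also: 50 nM MPP8 with 50 nM peptide preformed then compounds added for 30 min; AlphaScreen signal from MPP8 chromodomain bound to biotinylated H3K9me3 peptide; top concentration of the series differs between compounds; nearly all actives have a fitted effect of over 55% in size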
How it was run: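 50 nM MPP8 + 50 nM b-H3K9me3 peptide, PBS pH 7.4/0.01% Tween-20, 30 min RT; + cpd 30 min RT; + AlphaScreen donor/Ni-chelate acceptor beads 10 ug/mL final, 30 min dark; luminescence read.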

[18] = target: Chromobox protein homolog 1 (Homo sapiens) (UniProt P83916); experiment: qHTS Validation Assay for Inhibitors of HP1-beta Chromodomain Interactions with Methylated Histone Tails (AID 488953);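 also: loss of AlphaScreen luminescence from HP1-beta binding biotinylated H3K9me3 peptide; series mostly up to about 110 µM; nearly all actives have a fitted effect of over 50% in size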
How it was run: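 Measured as loss of AlphaScreen luminescence from streptavidin donor and nickel acceptor beads (10 ug/mL final) bridging HP1-beta and biotin-H3(1-18)K9me3, each 50 nM. Compounds met the preassembled complex for 30 min at RT.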

[19] = target: Methanococcus maripaludis chaperonin (MmCpn) (UniProt Q6LX38); experiment: High-Throughput Screening for Modulators of Cytosolic Chaperonin Activity: MmCpn Primary Screen (AID 488978);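 also: 50 nM MmCpn enzyme hydrolysing 30 µM ATP at 37 °C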
How it was run: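 Steps: chaperonin 50 nM final; add compound, 5 min RT; start with ATP, 30 uM final; hold 10 min at 37C; add ADP Transcreener HTRF reagent, 5 min; read ex 320, em 590 and 665 nm.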

Measured: Potency

Sequence of Methanococcus maripaludis chaperonin (MmCpn) (Q6LX38 1-543): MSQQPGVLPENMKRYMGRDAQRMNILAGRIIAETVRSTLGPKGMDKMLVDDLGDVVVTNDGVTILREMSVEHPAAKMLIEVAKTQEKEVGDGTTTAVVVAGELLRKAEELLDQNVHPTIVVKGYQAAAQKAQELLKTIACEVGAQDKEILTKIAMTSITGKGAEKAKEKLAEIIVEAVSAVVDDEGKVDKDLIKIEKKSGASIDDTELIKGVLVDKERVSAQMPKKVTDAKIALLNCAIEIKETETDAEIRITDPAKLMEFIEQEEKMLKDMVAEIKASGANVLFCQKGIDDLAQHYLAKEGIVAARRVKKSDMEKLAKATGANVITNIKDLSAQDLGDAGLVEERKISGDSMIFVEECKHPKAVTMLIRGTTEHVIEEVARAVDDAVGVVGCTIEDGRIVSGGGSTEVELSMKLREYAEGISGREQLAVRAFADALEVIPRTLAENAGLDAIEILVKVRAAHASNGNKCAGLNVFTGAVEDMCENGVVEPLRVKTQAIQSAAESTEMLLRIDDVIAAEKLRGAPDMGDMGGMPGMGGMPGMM
Sequence of Beta-2 adrenergic receptor (Homo sapiens) (P07550 whole entry, looked up): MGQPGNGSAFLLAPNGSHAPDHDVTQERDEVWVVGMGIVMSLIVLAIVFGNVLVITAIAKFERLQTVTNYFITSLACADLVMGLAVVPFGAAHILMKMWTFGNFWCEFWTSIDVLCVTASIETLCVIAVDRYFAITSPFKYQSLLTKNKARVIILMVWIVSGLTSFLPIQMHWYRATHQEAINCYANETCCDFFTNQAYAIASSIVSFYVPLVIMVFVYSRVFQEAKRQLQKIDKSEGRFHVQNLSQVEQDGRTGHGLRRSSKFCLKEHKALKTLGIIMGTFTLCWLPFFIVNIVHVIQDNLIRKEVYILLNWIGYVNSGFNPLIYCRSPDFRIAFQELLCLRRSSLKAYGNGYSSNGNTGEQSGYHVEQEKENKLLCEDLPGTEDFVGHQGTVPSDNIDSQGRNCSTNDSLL
Sequence of M-phase phosphoprotein 8 (Homo sapiens) (Q99549 whole entry, looked up): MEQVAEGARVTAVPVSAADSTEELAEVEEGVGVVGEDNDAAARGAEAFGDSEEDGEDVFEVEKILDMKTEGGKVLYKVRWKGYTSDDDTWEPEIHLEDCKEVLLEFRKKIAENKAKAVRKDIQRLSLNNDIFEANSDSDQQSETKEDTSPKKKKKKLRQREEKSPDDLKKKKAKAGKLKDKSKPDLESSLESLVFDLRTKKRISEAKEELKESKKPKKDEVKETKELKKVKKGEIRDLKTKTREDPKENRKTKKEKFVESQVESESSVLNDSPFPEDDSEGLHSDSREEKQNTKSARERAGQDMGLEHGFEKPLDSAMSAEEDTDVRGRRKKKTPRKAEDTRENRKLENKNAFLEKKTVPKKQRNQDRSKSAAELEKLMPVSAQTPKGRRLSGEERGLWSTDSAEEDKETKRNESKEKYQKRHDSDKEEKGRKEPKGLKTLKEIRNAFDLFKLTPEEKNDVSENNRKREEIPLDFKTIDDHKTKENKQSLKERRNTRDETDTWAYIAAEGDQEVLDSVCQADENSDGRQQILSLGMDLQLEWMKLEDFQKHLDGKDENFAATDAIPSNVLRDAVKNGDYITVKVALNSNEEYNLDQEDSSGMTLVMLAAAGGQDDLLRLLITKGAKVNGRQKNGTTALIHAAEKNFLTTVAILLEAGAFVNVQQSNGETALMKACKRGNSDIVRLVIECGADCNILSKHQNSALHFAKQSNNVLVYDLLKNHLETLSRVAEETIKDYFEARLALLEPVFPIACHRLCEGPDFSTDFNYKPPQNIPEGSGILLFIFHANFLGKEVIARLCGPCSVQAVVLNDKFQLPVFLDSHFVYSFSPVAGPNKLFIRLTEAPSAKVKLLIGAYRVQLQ
Sequence of Tumor susceptibility gene 101 protein (Homo sapiens) (Q99816 whole entry, looked up, the tested form may be a part): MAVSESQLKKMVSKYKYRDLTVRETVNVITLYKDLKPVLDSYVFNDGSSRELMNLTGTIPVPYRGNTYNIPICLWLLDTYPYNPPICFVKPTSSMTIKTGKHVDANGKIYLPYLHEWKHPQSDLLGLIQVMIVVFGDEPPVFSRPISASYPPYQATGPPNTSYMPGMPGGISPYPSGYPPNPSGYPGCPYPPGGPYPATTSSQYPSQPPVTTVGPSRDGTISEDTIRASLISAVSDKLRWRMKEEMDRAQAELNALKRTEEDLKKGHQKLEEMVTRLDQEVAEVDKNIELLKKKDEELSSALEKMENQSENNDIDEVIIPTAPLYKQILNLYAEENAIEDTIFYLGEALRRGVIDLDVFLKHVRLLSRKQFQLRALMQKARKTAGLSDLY
Sequence of Ubiquitin carboxyl-terminal hydrolase 2 (Homo sapiens) (O75604 whole entry, looked up): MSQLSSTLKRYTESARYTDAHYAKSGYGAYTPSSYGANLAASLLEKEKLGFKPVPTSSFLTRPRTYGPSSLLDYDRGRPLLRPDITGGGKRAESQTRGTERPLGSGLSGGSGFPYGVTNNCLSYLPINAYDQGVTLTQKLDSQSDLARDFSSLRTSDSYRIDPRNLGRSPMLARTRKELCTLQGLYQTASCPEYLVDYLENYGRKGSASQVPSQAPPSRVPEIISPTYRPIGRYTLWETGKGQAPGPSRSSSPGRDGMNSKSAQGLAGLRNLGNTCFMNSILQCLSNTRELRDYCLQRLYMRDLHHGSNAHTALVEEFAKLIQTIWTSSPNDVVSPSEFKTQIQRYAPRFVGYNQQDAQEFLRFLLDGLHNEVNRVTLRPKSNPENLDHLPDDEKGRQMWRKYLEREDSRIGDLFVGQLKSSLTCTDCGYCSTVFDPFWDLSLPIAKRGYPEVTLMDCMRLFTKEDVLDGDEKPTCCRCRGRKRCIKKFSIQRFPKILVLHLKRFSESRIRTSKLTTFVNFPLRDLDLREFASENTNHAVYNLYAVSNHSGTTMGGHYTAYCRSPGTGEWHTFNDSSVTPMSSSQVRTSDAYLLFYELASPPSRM
Sequence of ATP-dependent 6-phosphofructokinase (Trypanosoma brucei brucei) (O15648 whole entry, looked up): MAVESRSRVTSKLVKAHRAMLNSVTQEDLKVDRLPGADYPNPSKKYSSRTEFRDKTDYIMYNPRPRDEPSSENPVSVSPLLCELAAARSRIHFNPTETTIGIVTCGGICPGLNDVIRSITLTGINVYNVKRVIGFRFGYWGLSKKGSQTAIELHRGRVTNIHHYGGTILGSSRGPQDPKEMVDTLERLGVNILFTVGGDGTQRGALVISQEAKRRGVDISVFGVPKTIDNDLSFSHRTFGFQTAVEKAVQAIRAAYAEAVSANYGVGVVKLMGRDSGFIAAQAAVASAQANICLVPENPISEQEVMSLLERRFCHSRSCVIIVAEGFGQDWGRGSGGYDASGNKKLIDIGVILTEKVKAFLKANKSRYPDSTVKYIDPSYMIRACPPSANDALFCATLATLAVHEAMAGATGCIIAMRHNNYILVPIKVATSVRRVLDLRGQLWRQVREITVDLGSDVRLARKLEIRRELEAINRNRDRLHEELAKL
Sequence of Flap endonuclease 1 (Homo sapiens) (P39748 whole entry, looked up): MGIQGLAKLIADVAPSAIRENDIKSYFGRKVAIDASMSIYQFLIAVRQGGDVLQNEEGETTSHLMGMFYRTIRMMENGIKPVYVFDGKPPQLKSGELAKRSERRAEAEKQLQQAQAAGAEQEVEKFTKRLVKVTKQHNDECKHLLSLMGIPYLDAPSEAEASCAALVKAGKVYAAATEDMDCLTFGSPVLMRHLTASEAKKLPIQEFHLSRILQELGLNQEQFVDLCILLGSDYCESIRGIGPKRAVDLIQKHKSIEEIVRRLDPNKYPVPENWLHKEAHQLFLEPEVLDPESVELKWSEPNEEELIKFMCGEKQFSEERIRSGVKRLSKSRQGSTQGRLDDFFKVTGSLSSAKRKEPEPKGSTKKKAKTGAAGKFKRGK
Sequence of Thioredoxin reductase 1, cytoplasmic (Rattus norvegicus) (O89049 whole entry, looked up): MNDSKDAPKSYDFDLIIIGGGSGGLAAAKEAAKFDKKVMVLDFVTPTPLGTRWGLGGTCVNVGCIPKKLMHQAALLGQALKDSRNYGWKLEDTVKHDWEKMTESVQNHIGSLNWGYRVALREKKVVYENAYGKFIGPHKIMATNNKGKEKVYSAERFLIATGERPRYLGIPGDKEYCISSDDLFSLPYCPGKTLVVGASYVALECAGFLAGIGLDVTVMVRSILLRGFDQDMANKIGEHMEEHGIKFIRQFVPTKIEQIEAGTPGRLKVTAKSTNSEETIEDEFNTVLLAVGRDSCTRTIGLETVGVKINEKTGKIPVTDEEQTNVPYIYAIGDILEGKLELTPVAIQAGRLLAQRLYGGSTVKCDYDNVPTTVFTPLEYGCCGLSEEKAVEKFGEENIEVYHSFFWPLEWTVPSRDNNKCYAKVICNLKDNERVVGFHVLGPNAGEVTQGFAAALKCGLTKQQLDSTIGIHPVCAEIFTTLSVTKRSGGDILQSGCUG
Sequence of Chromobox protein homolog 1 (Homo sapiens) (P83916 whole entry, looked up): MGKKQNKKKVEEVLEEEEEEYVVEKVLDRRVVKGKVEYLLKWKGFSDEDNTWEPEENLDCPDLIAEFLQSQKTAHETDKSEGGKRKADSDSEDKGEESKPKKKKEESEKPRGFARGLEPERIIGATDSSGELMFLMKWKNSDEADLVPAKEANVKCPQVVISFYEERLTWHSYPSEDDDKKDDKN

CN(C)CCOC(C)(c1ccccc1)c1ccccn1 (stereo not drawn)
inactive: all assays above

C[C@]12CC[C@@H]3c4ccc(O)cc4CC[C@H]3[C@@H]1CCC2=O
not listed: [9] | [12] | [13]
inactive: all other assays above

O=C1N=C(O)CN1/N=C/c1ccc(-c2ccc([N+](=O)[O-])cc2)o1
not listed: [11] | [12] | [13] | [14] | [18]
inactive: all other assays above

CCCn1cnc2c1c(=O)n(CCCCC(C)=O)c(=O)n2C
not listed: [9]
inactive: all other assays above

C[C@](N)(Cc1ccc(O)cc1)C(=O)O
not listed: [12]
inactive: all other assays above

COCCOC(=O)C1=C(C)NC(C)=C(C(=O)OC/C=C/c2ccccc2)C1c1cccc([N+](=O)[O-])c1 (stereo not drawn)
not listed: [1] | [5] | [9] | [12] | [13] | [18]
inactive: all other assays above
